Each structure is given as a SMILES string. Where “and” joins values, the source holds several entries; their conditions need not be identical. Equal values may be shown once. This is part of a sample that, as a whole, favours compounds with a hit. Of some 83,000 tested, about 20% had one in any assay.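 Method: cells in 96-well plates; compound added at one concentration; 48 h incubation; percent growth measured; values under 10 scored active.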 Calls of active or inactive are those of the source.

The test system of this experiment is UO-31 renal. The experiment in a line: NCI-60 one-dose screen, 48 h (100 = growth as untreated, 0 = no growth, -100 = all killed). As to conditions: 10 µM unless noted. The method, then: Growth inhibition of the UO-31 human tumor cell line is measured as a screen for anti-cancer activity. Cells are grown in 96 well plates and exposed to the test compound for 48 hours. Compounds are tested at a single concentration, which is 10^-5 M for most compounds. The reported endpoint is percent growth (GI% or GIPRCNT), where numbers from 0 - 100% represent growth inhibition, and numbers from -100% - 0 represent cell death. For example, a value of 40 represents 60% growth inhibition. A value of 0 means no net growth occurred over the course of the experiment. A value of -40 indicates 40% of cells at the beginning of the experiment died by the end of the experiment. A value of -100 means all cells are dead at the end of the experiment.
NCI-60 Human Tumor Cell Lines Screen was performed using the standard one-dose NCI protocol, which is described in more detail at https://dtp.cancer.gov/discovery_development/nci-60/default.htm.
Compounds with GIPRCNT values below 10 were considered active. Activity score was based on GIPRCNT using the following formula: […]
Score is 0 for GIPRCNT values of 100 or above, 50 for GIPRCNT values of 0, and 100 for GIPRCNT values of -100.
For the compound `CC[C@H](C)[C@H]1O[C@]2(C=C[C@@H]1C)C[C@@H]1C[C@@H](C/C=C(\C)[C@@H](O[C@H]3C[C@H](OC)[C@@H](O[C@H]4C[C@H](OC)[C@@H](NC)[C@H](C)O4)[C@H](C)O3)[C@@H](C)/C=C/C=C3\CO[C@@H]4[C@H](O)C(C)=C[C@@H](C(=O)O1)[C@]34O)O2`, the growth is -63.2% (active).
With `c1ccc(CCN2CCCCC2)nc1` the figure was 96.4% (inactive).
As for `CCCCCCCCCCCCCCCCCCn1cc[n+](C)c1`, the growth was -61.4% (active) and -66.1% (active).
With `Nc1nc(=S)nc(N)[nH]1`, the growth is 74.1% (inactive).
Take `CN(C)C(=S)SSC(=S)N(C)C`: the growth was 79.1% (inactive) and 80.5% (inactive).
Take `C[C@]12CC[C@H](O)C[C@@H]1CC[C@@H]1[C@@H]2CC[C@]2(C)OC(=O)CC[C@@H]12`: the growth is 83.1% (inactive).
With `CCN1C(=O)CC(=O)N(CC)C1=S` the figure was 91.7% (inactive).
Take `O=[N+]([O-])c1cc(Cl)c(Cl)cc1Cl`: the growth was 104% (inactive) and 95.4% (inactive).
With `O=C(O)C(O)c1ccc(Cl)cc1` (stereo not given) the figure was 99.6% (inactive) and 87.7% (inactive); with `O=[N+]([O-])c1ccc(OCc2ccc(S(=O)(=O)F)c(Cl)c2)c(Cl)c1`, 70% (inactive); with `O=C1c2ccccc2C(=O)N1N1CC1c1ccccc1` (stereo not given), 91.3% (inactive).
As to `COC(=O)CCP(CCC(=O)OC)c1ccccc1`, the growth is 91.4% (inactive).
As for `COC12CC3(C)C(C4=CC(=O)OC4)CCC3(O)C3CCC4=CC(=O)CCC4(CO1)C32` (stereo not given), the growth was 80.7% (inactive).
Under `CC[C@H](C)[C@H](NC(=O)c1cnccn1)C(=O)N(C)[C@H](C[C@@H](OC(C)=O)c1nc(C(=O)N[C@@H](Cc2ccccc2)C[C@H](C)C(=O)OC)cs1)C(C)C` stands 40.7% (inactive); under `Cc1cc[c-]cc1.Fc1c[c-]c(-c2ccccn2)c(F)c1.N#CCC[PH+](CCC#N)c1ccccc1.[Pt+2]`, 24.7% (inactive).
Turning to `O=C(CBr)OCCOC(=O)CBr`, the growth was -92.4% (active).
As to `O=[N+]([O-])c1ccc2scc3c4ccccc4nc-3c2c1`, the growth is -85.4% (active).
Under `COc1c(O)cc2c(c1OC)-c1ccc(SC)c(=O)cc1C(NC(C)=O)CC2` (stereo not given) stands 16.2% (inactive).
With `CC1(C)N=C(N)N=C(N)N1c1ccc(CCC(=O)Nc2ccc(S(=O)(=O)F)cc2)cc1` the figure was 82.3% (inactive); with `CCCCCCCCCCCCCCCCCC1OCC(COC(=O)O[C@@H](C(=O)O[C@H]2C[C@@]3(O)[C@@H](OC(=O)c4ccccc4)[C@@H]4[C@]5(OC(C)=O)CO[C@@H]5C[C@H](O)[C@@]4(C)C(=O)[C@H](OC(C)=O)C(=C2C)C3(C)C)[C@@H](NC(=O)c2ccccc2)c2ccccc2)O1` (stereo not given in full), 107% (inactive).
With `CCC1CCC(=O)O1` (stereo not given) the figure was 85.5% (inactive) and 95% (inactive).
Regarding `C[N+]12CCC34C5=CC(=O)C(=O)C=C5[N+]5(C)C(=O)CC6OCC=C(C1)C(CC32)C6C45` (stereo not given), the growth was 96.7% (inactive).
Under `CN(C)[C@@H]1C(=O)C(C(N)=O)=C(O)[C@@]2(O)C(=O)C3=C(O)c4c(O)ccc(Cl)c4[C@@](C)(O)[C@H]3C[C@@H]12` stands 55.1% (inactive) and 82.1% (inactive).
`Oc1cc(Cl)ccc1Oc1ccc(Cl)cc1Cl`: the growth was -0.646% (active).
On to `O=C(NC(Cl)=C(Cl)Cl)P(=O)(c1ccccc1)c1ccccc1`, for which the growth was 95.8% (inactive).
Regarding `Cc1ccccc1-n1c(/C=C\c2ccccn2)nc2ccccc2c1=O`, the growth was 54.7% (inactive).
As for `CC12CCC3C(CCC4CC(O)CCC43C)C1CCC2=O` (stereo not given), the growth was 94.1% (inactive).
As for `Cc1cc2c(cc1-c1ccnc(/C=C/C(=O)O)c1)C(C)(C)CCC2(C)C`, the growth is 62.1% (inactive).
Take `CCCCOCCOP(=O)(OCCOCCCC)OCCOCCCC`: the growth is 100% (inactive).
With `COc1ccc(CN)cc1OC` the figure was 96.8% (inactive) and 82.6% (inactive); with `CC[C@H](C)[C@H](NC(=O)[C@H]1CCCCN1C)C(=O)N(C)[C@H](C[C@@H](OC(C)=O)c1nc(C(=O)N[C@@H](Cc2ccccc2)C[C@H](C)C(=O)O)cs1)C(C)C`, 38.2% (inactive); with `O=C(O)CNCP(=O)(O)O`, 72.8% (inactive).
Consider `CC[C@@H](C)C(=O)O[C@H]1[C@H](O)[C@H]2[C@@H](CN3C[C@@H](C)CC[C@H]3[C@@]2(C)O)[C@@H]2C[C@]34O[C@]5(O)[C@@H](OC(=O)[C@@](C)(O)CC)CC[C@@]3(C)[C@@H]5[C@@H](OC(C)=O)[C@@H](OC(C)=O)[C@H]4[C@@]21O`, for which the growth is 82.1% (inactive).
On to `O=[N+]([O-])c1ccc(CI)cc1`, for which the growth is 91.9% (inactive).
In the case of `O=C1NC(=O)C(=C/C=C/c2ccccc2)C(=O)N1`, the growth is -64.3% (active).
With `C[C@]12CC[C@H]3[C@@H](CC=C4c5nc(N)sc5CC[C@@]43C)[C@@H]1CC[C@@H]2O` the figure was 96.3% (inactive); with `CC12CCC3C4CCC(=O)C=C4CCC3C1CC1CC(=O)OC12` (stereo not given), 85.5% (inactive); with `CCCN1C(=O)NC(=O)C(CC)(N2C(=O)c3c(F)c(F)c(F)c(F)c3C2=O)C1=O` (stereo not given), -98.8% (active).
Under `C=CC[PH+](c1ccccc1)c1ccccc1.C=CC[PH+](c1ccccc1)c1ccccc1.[Pt+2].[S-]c1nc2ccccc2[nH]1.[S-]c1nc2ccccc2[nH]1` stands 35.2% (inactive); under `CC[C@H](C)[C@H](NC(=O)CN(C)C)C(=O)N(C)[C@H](C[C@@H](OC(C)=O)c1nc(C(=O)NC23C4C5C2C2C3C4C52C(=O)OC)cs1)C(C)C` (stereo not given in full), 54.9% (inactive).

The values above are taken from PubChem BioAssay (NCI).
